A selection: hits, their analogues and other compounds. The true share with any hit is near 2.9%.
D3 ag = qHTS of D3 Dopamine Receptor Agonist: qHTS; max activation, %; D3R DiscoveRx beta-arrestin cells, luminescence, 90 min; 410,000 tested, 0.58% active; D(3) dopamine receptor (Homo sapiens), P35462; in the data active = max activation above about 30%
Target sequence (P35462 whole entry, looked up): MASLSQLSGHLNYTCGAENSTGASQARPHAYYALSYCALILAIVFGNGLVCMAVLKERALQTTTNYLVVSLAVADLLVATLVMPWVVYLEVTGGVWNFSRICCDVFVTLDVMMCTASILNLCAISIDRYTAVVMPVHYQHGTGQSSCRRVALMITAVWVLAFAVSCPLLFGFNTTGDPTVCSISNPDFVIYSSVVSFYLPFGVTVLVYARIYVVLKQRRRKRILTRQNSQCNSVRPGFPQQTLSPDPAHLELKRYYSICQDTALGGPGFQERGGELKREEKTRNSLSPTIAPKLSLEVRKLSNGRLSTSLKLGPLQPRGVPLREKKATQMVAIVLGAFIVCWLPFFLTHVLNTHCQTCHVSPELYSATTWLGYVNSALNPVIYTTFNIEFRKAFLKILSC
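Agonist mode: compounds and dopamine controls were applied to plated cells for 90 min at 37 degrees C after an overnight attachment at 1500 cells/well. Luminescent read-out followed 30 - 60 minutes at room temperature with DiscoveRx detection reagent.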
B2AR arrestin = qHTS assay of beta-arrestin-biased ligands of beta2-adrenergic receptor. Beta-2 adrenergic receptor (Homo sapiens), P07550. beta-arrestin recruitment to beta2AR, cell-based reporter. Potency, µM (series often up to 46.1 µM), usual class: activators. 330,000 tested, 0.02% active. AID 492947, 2010; also: nearly all actives have a fitted effect of over 65% in size
a7 integrin act = qHTS for Activators of Integrin-Mediated Alleviation for Muscular Dystrophy. alpha7betagal myoblasts, beta-gal FDG fluorescence, 48 h. Potency, µM (series often up to 38.3 µM), actives largely listed as activators. 350,000 tested, 0.064% active; also: nearly all actives have a fitted effect of over 60% in size
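alpha7betagal+/- myoblasts (passage 13, 250/well) treated 48 h at 37C with compounds at 1:260 dilution of DMSO stock. Lysed, then beta-galactosidase activity read as FDG fluorescence (ex 480/em 540) after 30 min, with pre-read for autofluorescence.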
IDH1 R132H inh = qHTS for Inhibitors of mutant isocitrate dehydrogenase 1 (IDH1): qHTS | 390,000 tested, 0.093% active | IDH1-R132H enzyme, NADPH consumption, diaphorase/resazurin fluorescence | Isocitrate dehydrogenase [NADP] cytoplasmic (Homo sapiens), O75874 | Potency, µM (highest dose often 76.6 µM), usual class: inhibitors; also: nearly all actives have a fitted effect of over 65% in size
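IDH1-R132H (0.5 ug/mL) preincubated 30 min with compound, then NADPH (0.016 mM) and alpha-KG (2 mM) added; 80 min at RT, pH 7.5. Remaining NADPH coupled via diaphorase/resazurin to fluorescence (540/590 nm); concentration-response curves normalized to no-enzyme control.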
D3 antag = qHTS of D3 Dopamine Receptor Antagonist: qHTS. 360,000 tested, 2.5% active. AID 652054, 2013. D3R cells, DiscoveRx beta-arrestin luminescence, antagonist mode; stronger effect = lower value. D(3) dopamine receptor (Homo sapiens), P35462. max response, negative = inhibition, %; in the data active = max response below about -50%; inconclusive = no clear call, values can overlap the other calls
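Cells plated overnight at 1500 cells/well, then exposed to library compounds with dopamine controls for 90 minutes at 37 degrees C. DiscoveRx reagent added for 30–60 minutes at room temperature; luminescence read, quantitative HTS format.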
Each line names hits and unclear results; the compound was inactive in the other large screens; ! = repeats disagree. Unless noted, calls follow the shape of the dose curve; as a rule, active = well fitted curve in the direction sought with a large enough effect; inconclusive = small, poorly fitted or top-dose-only effect, or another doubt; inactive = no such curve, though single readings can be large; an effect the other way counts as inactive or inconclusive.

Oc1cccc(C=Nc2cccc3ccccc23)c1O	D3 antag -75
CC(=O)CCc1ccc(OCC(O)CNCCOc2ccc(C)cc2)cc1 (configuration not stated)	D3 ag 51
COc1cc(NC(=O)C/C(C)=N/NC(=O)c2cccc(O)c2)c(OC)cc1Cl	D3 antag -51
Cc1ccc(Cn2c(=N)n(CC(=O)c3ccccc3)c3ccccc32)cc1	none
CCCN(CCC)CCc1cccc2c1CC(=O)N2	D3 ag 81 (no result: B2AR arrestin, a7 integrin act, IDH1 R132H inh, D3 antag)
CCN(CC)CCCN(c1ccccc1)C1Cc2ccccc2C1	none (no result: B2AR arrestin, a7 integrin act, IDH1 R132H inh, D3 antag)
Nc1c(N(CCC2=CCCCC2)C(=O)Cc2ccc(F)cc2)c(=O)[nH]c(=O)n1Cc1ccccc1	B2AR arrestin inconclusive
COc1cccc(C(=O)O[C@H]2[C@H](Cc3ccccc3)NS(=O)(=O)[C@H]3C[C@@H]4C=C[C@]23O4)c1	D3 antag -52.4
CC(C)C(=O)NCCn1ccc2ccccc21	D3 antag -53
CC(C)C(=O)OCC(=O)[C@@]12O[C@H](C3CCCCC3)O[C@@H]1C[C@H]1[C@@H]3CCC4=CC(=O)C=C[C@]4(C)[C@H]3[C@@H](O)C[C@@]12C	none (no result: B2AR arrestin, a7 integrin act, IDH1 R132H inh, D3 antag)
O=C(Nc1nc(-c2ccc(-c3ccccc3)cc2)cs1)C1CCCO1 (configuration not stated)	none
O=C(CCS(=O)(=O)c1ccc(F)cc1)Nc1nc(-c2ccccn2)cs1	none
CC(C)(C)C(=O)C(Cc1ccccc1)n1cncn1 (configuration not stated)	D3 antag -55
Cc1c(-c2ccc(O)cc2)n(Cc2ccc(OCCN3CCCCCC3)cc2)c2ccc(O)cc12	none (no result: B2AR arrestin, a7 integrin act, IDH1 R132H inh, D3 antag)
Cc1cccc(/C=C/C(=O)c2ccc(NC3=NCCCS3)cc2)c1	D3 antag -56.9
CCOC(=O)c1ccc2[nH]c(CSc3nnc(-c4cccc(F)c4)n3C)cc(=O)c2c1	none (no result: B2AR arrestin, a7 integrin act, D3 antag)
O=[N+]([O-])c1ccc(N2CCN(c3ccccc3F)CC2)nc1	a7 integrin act 5.62µM
Cc1c(C(=O)Nc2ccc(F)cc2)oc2ccc(S(=O)(=O)N3CC(C)CC(C)C3)cc12 (configuration not stated)	D3 antag -62
CCCCOc1ccc(S(=O)(=O)NC(=O)C2(C)CCN2C(=O)Cc2ccccc2Cl)cc1 (configuration not stated)	none (no result: B2AR arrestin, a7 integrin act, IDH1 R132H inh)
Cc1cccc(N2CCN(C(=O)C3CCCN(S(=O)(=O)c4ccc5c(c4)oc(=O)n5C)C3)CC2)c1C (configuration not stated)	none (no result: B2AR arrestin, a7 integrin act, D3 antag)
COC(=O)C[C@](O)(CCCC(C)(C)O)C(=O)O[C@@H]1C(OC)=CC23CCCN2CCc2cc4c(cc2[C@H]13)OCO4 (some centres not stated)	none (no result: B2AR arrestin, a7 integrin act, IDH1 R132H inh, D3 antag)
CCOc1ccccc1N(C(=O)c1snc(C(N)=O)c1N)C(CC)C(=O)NC1CCCC1 (configuration not stated)	none
O=C(CCCN1CCN(c2ccc(F)cc2)CC1)NC1c2ccccc2CSc2ccccc21 (configuration not stated)	none (no result: B2AR arrestin, a7 integrin act, IDH1 R132H inh, D3 antag)
CC(=O)Nc1nonc1-c1nc2ccccc2n1CCC(C)C	a7 integrin act 11µM
COc1ccc2c(c1O)-c1ccccc1CCN(C)C2	none
CC(C)OCCCN1C(=O)c2[nH]nc(-c3ccccc3O)c2C1c1cccc(OCc2ccccc2)c1 (configuration not stated)	D3 ag 30.4 (no result: B2AR arrestin, a7 integrin act, D3 antag)
CCN(c1ccc(C)cc1)S(=O)(=O)c1nnc(NC(=O)C2CCCCC2)s1	none (no result: B2AR arrestin, a7 integrin act, IDH1 R132H inh, D3 antag)
Cc1ccccc1CNC(=O)c1ccccc1N	D3 ag 30
Cc1cccnc1NC(=O)CN1C(=O)NC(C)(c2ccc3ccccc3c2)C1=O (configuration not stated)	none
COc1ccc(OC)c(S(=O)(=O)N2CCN(c3ccccn3)CC2)c1	D3 antag -104.1
Cc1ccc(NC(=O)c2ccc([N+](=O)[O-])o2)c(C)c1	none
COc1ccccc1N1CCN(S(=O)(=O)c2c(C)nc3sc(C)c(C)n3c2=O)CC1	none (no result: B2AR arrestin, a7 integrin act, D3 antag)
CO/N=C(\C(=O)N[C@@H]1C(=O)N2C(C(=O)O)=C(CSc3nnnn3C)CS[C@H]12)c1csc(N)n1	none (no result: B2AR arrestin, a7 integrin act, IDH1 R132H inh, D3 antag)
Clc1cccc(OCCOCCN2CCNCC2)c1Cl	D3 antag inconclusive (no result: B2AR arrestin)
CN1C[C@@H]2C[C@H]1CN2c1cc2c(cc1F)c(=O)c(C(=O)O)cn2C1CC1	none (no result: B2AR arrestin, a7 integrin act, IDH1 R132H inh, D3 antag)
CC(=O)c1ccc(N2C(=O)N(CC(=O)c3ccc(F)cc3)c3ccccc3S2(=O)=O)cc1	none (no result: B2AR arrestin, a7 integrin act, D3 antag)
CCC(=O)Nc1ccc2c(c1)nc(CCN1CCCCC1)n2C	none
CCN(CC)c1ccc(CNc2nc3ccccc3n2CCN2CCCCC2)cc1	none
CN1CCN(c2ncccc2S(=O)(=O)N2CCCCC2)CC1	D3 antag -67.2
O=C(CCc1ccccc1)N1CCCC(Nc2ccc(F)cc2)C1 (configuration not stated)	none
COC(=O)c1sc(NC(=O)COc2ccc(C)cc2)nc1C	none
Cc1c(C(=O)NCCc2ccccc2)cccc1-n1cnc2cccnc21	none (no result: B2AR arrestin, a7 integrin act, D3 antag)
COc1cccc(OC)c1OCCCNC1CCCC1	D3 antag -55
C=CCC[C@@H](Cc1ccc(F)cc1)C(=O)OC[C@@H](Cc1c[nH]c2ccccc12)NC(=O)[C@@H](CC=C)CC(=O)N(CCO)Cc1ccccc1	D3 ag 41
S=C(Nc1ccc2c(c1)OCO2)NC1CCN(Cc2ccccc2)CC1	D3 antag -65
Cc1cc(C(C)(C)C)c(O)c(C)c1CC1=NCCN1	D3 antag -98.4 (no result: a7 integrin act)
O=C(CSc1ccc(F)cc1)Nc1nnc(-c2ccco2)o1	none
O=c1c2ccccc2sn1-c1ccccc1	D3 antag -98.0
COC(=O)c1ccc(C2NCCc3cc(OC)c(OC)cc32)cc1 (configuration not stated)	none
O=C(c1ccc([N+](=O)[O-])cc1)N1CCC(Cc2ccccc2)CC1	none
CCOC(=O)Cn1c(=O)n(-c2ccccc2OC)c2nc(-c3ccccc3)nc(C(N)=O)c21	none (no result: B2AR arrestin, a7 integrin act, D3 antag)
Cc1ccc(N2C(=O)CS(=O)(=O)C23C(=O)N(Cc2cccc(F)c2)c2ccccc23)cc1Cl (configuration not stated)	none (no result: B2AR arrestin, a7 integrin act, D3 antag)
CC/C(=N\NC(=O)c1csc(C)c1C)c1cccs1	D3 antag inconclusive
CCc1ccc(S(=O)(=O)c2c(C(=O)c3ccc(C)c(C)c3)cnc3ccccc23)cc1	none (no result: B2AR arrestin, a7 integrin act, D3 antag)
COc1ccc(NC(=O)C23CC4CC(C2)CC(c2ccccc2)(C4)C3)c(OC)c1	D3 ag 32.3
C(=N\Nc1nc2ccccc2[nH]1)/c1c[nH]c2ccccc12	D3 ag 46.6
COc1ccc(NC(=S)N2CCN(C(c3ccccc3)c3ccccc3)CC2)cc1OC	a7 integrin act inconclusive
O=S(=O)(NCc1cccc(Br)c1)c1ccc(-c2cc(C(F)(F)F)on2)s1	none (no result: B2AR arrestin, a7 integrin act, D3 antag)
CC(CN1c2ccccc2Sc2ccccc21)N(C)C (configuration not stated)	D3 antag -97.5 (no result: a7 integrin act)
CC(=O)N(c1ccccc1C)C1CCCC1	none
COC(=O)[C@@]1(Cc2ccc(F)cc2)[C@H]2c3cc(C(=O)N(C)C)n(Cc4nc5ccccc5[nH]4)c3C[C@H]2CN1C(=O)c1ccccc1	D3 antag -67.6
